{"source": "PubChem BioAssay (NCI)", "note": "Compounds without any hit were thinned out: in the full panel of roughly 83,000, 20% have a hit.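 A percent growth of 40 corresponds to 60% growth inhibition; 0 means no net growth; -100 means all cells died. Active threshold: below 10.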 Activity calls are given as the source filed them.", "data": [{"tested_on": "MDA-MB-468 breast", "assay": "NCI-60 one-dose screen, 48 h (100 = growth as untreated, 0 = no growth, -100 = all killed)", "conditions": "10 µM unless noted", "values": [{"compound": "O=C(CSc1nc2sc3c(c2c(=O)n1-c1ccc(Cl)cc1)CCCC3)Nc1nc(-c2cccc(Br)c2)cs1", "growth": "65.1% (inactive)"}, {"compound": "CNC(=O)c1cc(Oc2ccc3c(c2)sc2nc(-c4ccc(NC(=O)[C@@H](NC(=O)OC)C(C)C)cc4)cn23)ccn1", "growth": "28.4% (inactive)"}, {"compound": "COc1ccc(-c2cc(-c3ccccc3)nc(SCCCCCCC(=O)NO)n2)cc1", "growth": "64.1% (inactive)"}, {"compound": "O=CNc1c(Cl)cc2c(c1Cl)Cc1cc([N+](=O)[O-])ccc1-2", "growth": "-3.02% (active)"}, {"compound": "O=C(O)CCCCSc1ncnc2nc[nH]c12", "growth": "96% (inactive)"}, {"compound": "Cn1c2ccccc2c2c3[nH]c(=O)[nH]c(=O)c3c3c4ccccc4n(C)c3c21", "growth": "32.4% (inactive)"}, {"compound": "Cc1cn(C(=O)/C(Cl)=C(/Cl)C(=O)O)c2ccccc12", "growth": "108% (inactive)"}, {"compound": "COc1cc2c(cc1O)CC[C@@H]1[C@@H]2CC[C@]2(C)[C@@H](OCCCN(C)C)CC[C@@H]12", "growth": "-58.5% (active)"}, {"compound": "O=C1NC(c2ccc(Cl)c(Cl)c2)=C/C1=C\\c1ccccc1", "growth": "63.3% (inactive)"}, {"compound": "C=C1/C(=C\\C=C2/CCC[C@]3(C)[C@@H]([C@H](C)CCCC(C)(C)O)CC[C@@H]23)C[C@@H](OC(=O)CBr)C[C@@H]1O", "growth": "72.8% (inactive)"}, {"compound": "COc1cc(C2C=C(C)N=C3SC=CN32)cc(OC)c1OC", "note": "(stereo not given)", "growth": "97.5% (inactive)"}, {"compound": "O=C1NC(=O)/C(=C/c2c(-c3ccccc3)nc3sc(COc4ccccc4)nn23)S1", "growth": "98.9% (inactive)"}, {"compound": "Cc1cc2ccccc2c2cc3ccccc3cc12", "growth": "5.23% (active)"}, {"compound": "Cc1ccc(F)c(NC(=O)Nc2ccc(-c3cccc4[nH]nc(N)c34)cc2)c1", "growth": "15.7% (inactive)"}, {"compound": "O=C(Nc1ccc2ncnc(Nc3ccc(F)c(Cl)c3)c2c1)c1ccccc1", "growth": "-8.33% (active)"}, {"compound": "CC(NC(N)=S)c1ccccc1", "note": "(stereo not given)", "growth": "-11.5% (active)"}, {"compound": "COc1ccc(C2C(C#N)=C(N)Oc3c2ccc2ccccc32)cc1", "note": "(stereo not given)", "growth": "14.5% (inactive)"}, {"compound": "NC(N)=NS(=O)(=O)c1ccc(N=NC2C(=O)NN(c3ccccc3)C2=O)cc1", "note": "(stereo not given)", "growth": "96.6% (inactive)"}, {"compound": "CCOC(=O)c1c(O)cc(-c2ccccc2)cc1-c1sc(N(C)Cc2ccccc2)nc1Cl", "growth": "111% (inactive)"}, {"compound": "CN(C)CCN1C(=O)c2c(c3c4ccccc4n4c3c3c2c2ccccc2n3C2CC(O)C(O)C4(C)O2)C1=O", "note": "(stereo not given)", "growth": "12.8% (inactive)"}, {"compound": "COc1ccc(C(O)c2cc3c(N)c(C(=O)Nc4cccc(Cl)c4)sc3nc2C)cc1", "note": "(stereo not given)", "growth": "22.4% (inactive)"}, {"compound": "Nc1nc(-c2cnccn2)nn1-c1nc2ccccc2s1", "growth": "102% (inactive)"}, {"compound": "CCCCCc1cc[n+](CC(=O)c2ccc([N+](=O)[O-])cc2)cc1", "growth": "11.8% (inactive)"}, {"compound": "C#C[C@]1(O)CC[C@H]2[C@@H]3CC=C4c5sc(Nc6cccc(Cl)n6)nc5CC[C@]4(C)[C@H]3CC[C@@]21C", "growth": "23.3% (inactive)"}, {"compound": "O=C(CSc1ccc(-c2nc3ccccc3[nH]2)cn1)N1CCN(c2ccccc2F)CC1", "growth": "53.1% (inactive)"}, {"compound": "COc1ccc(/C=C/C(=O)c2c(O)c(C)c(O)c3c2OC2=CC(O)=C(C(C)=O)C(=O)[C@]23C)cc1", "growth": "-40.1% (active)"}, {"compound": "c1ccc2c(c1)Nc1ccncc1S2", "growth": "107% (inactive)"}, {"compound": "O=C(Nc1nc2ccccc2s1)c1cc(-c2ccc(F)cc2)n2nc(-c3ccccc3)cc2n1", "growth": "118% (inactive)"}, {"compound": "CC(=N\\N=C(N)N)/C(=N/N=C(N)N)c1ccccc1", "growth": "39.6% (inactive)"}, {"compound": "O=C(Nc1cccc(Cn2c(=O)[nH]c3ccc(Oc4ncccn4)cc3c2=O)c1)c1cccc(F)c1", "growth": "49.8% (inactive)"}, {"compound": "Cc1ccc(-c2nc(/C=N/Nc3cc(C)nc4ccc(Br)cc34)c(C)o2)cc1", "growth": "-89% (active)"}, {"compound": "CCc1cc2c(c3ccc(C(=O)CBr)cc13)CCCC2", "growth": "111% (inactive)"}, {"compound": "COC(=O)CCCCCCN=Cc1c(O)c(O)c(C(C)C)c2cc(C)c(-c3c(C)cc4c(C(C)C)c(O)c(O)c(C=NCCCCCCC(=O)OC)c4c3O)c(O)c12", "growth": "47.1% (inactive)"}, {"compound": "COc1cc2nc(-c3ccc(Cl)cc3)cc(OCCCN3CCOCC3)c2cc1OC", "growth": "59.9% (inactive)"}, {"compound": "O=C(Cn1cc(CSc2nc3ccccc3o2)nn1)Nc1ccc(F)cc1F", "growth": "104% (inactive)"}, {"compound": "COc1ccc2oc(=O)cc(Cn3cc(Cn4cnc5c4c(=O)n(C)c(=O)n5C)nn3)c2c1", "growth": "101% (inactive)"}, {"compound": "Cc1cc(C)c(-c2cc(O)c(-c3c(C)cc(C)cc3C)cc2O)c(C)c1", "growth": "4.15% (active)"}, {"compound": "O=C(c1ccc(/C=C/c2n[nH]c3ccccc23)cc1)N1CCNCC1", "growth": "65.9% (inactive)"}, {"compound": "O=C1/C=C/[C@@H](O)[C@@H]2C[C@@H](O)C[C@H]2/C=C/CCC[C@H](CCOCc2ccccc2)O1", "growth": "-41.9% (active)"}, {"compound": "CN1CCc2c(sc3ncnc(N/N=C/c4ccc(Cl)c(Cl)c4)c23)C1", "growth": "-26.6% (active)"}]}]}
